Numbering of substitutions follows the chain as printed.
Legend:
Assay in all cases: yeast three-hybrid, YBZ-1, SC-Leu-His + 0.5 mM 3-AT, 4 days
Conditions in all cases: tags: N-Gal4 AD-HA kept; label: inside an RPR1-promoter hybrid RNA with tandem MS2 sites; ssRNA
PUM1 PUF domain R4-THP = PUM1 PUF domain R4-THP (Homo sapiens, UniProt Q14671 828-1176, N971T;Q975P)
In short: (§1)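 Matching RNA elements and Pumilio-1 PUF domain libraries, randomized at the three base-contacting residues of every repeat, were co-expressed from a centromeric plasmid in strain YBZ-1 (LexA–MS2 coat fusion, HIS3 reporter). The repeat regions were PCR-amplified and Illumina-sequenced from cells grown four days on SC-Leu (input) or SC-Leu-His + 0.5 mM 3-AT (selection). The interaction score is the log change in variant frequency from input to selection. It is computed in log2, with a pseudocount of 1 for absent variants.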

PUM1 PUF domain R4-GPR = PUM1 PUF domain R4-GPR (Homo sapiens, UniProt Q14671 828-1176, N971G;H972P;Q975R)
In short: as §1

PUM1 PUF domain R4-NQQ = PUM1 PUF domain R4-NQQ (Homo sapiens, UniProt Q14671 828-1176, H972Q)
In short: as §1

PUM1 PUF domain R6-CFY = molecular target: T1, PUM1 PUF domain R6-CFY (Homo sapiens, UniProt Q14671 828-1176, N1043C;Y1044F;Q1047Y)
T1 sequence: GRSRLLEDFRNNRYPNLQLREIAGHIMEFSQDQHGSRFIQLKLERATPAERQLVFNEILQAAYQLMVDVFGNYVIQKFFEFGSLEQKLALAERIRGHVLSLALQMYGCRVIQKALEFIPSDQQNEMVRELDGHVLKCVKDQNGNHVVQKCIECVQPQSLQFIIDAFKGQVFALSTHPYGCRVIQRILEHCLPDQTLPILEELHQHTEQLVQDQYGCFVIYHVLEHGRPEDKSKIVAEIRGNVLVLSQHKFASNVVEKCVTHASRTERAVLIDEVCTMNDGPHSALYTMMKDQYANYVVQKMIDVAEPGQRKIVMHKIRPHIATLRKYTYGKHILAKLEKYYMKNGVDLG
In short: as §1

PUM1 PUF domain R5-DFA = PUM1 PUF domain R5-DFA (Homo sapiens, UniProt Q14671 828-1176, C1007D;R1008F;Q1011A)
In short: as §1

PUM1 PUF domain R8-PWQ = PUM1 PUF domain R8-PWQ (Homo sapiens, UniProt Q14671 828-1176, N1122P;Y1123W)
In short: as §1

PUM1 PUF domain R6-VWV = molecular target: T2, PUM1 PUF domain R6-VWV (Homo sapiens, UniProt Q14671 828-1176, N1043V;Y1044W;Q1047V)
T2 sequence: T1 sequence with C216V, F217W, Y220V
In short: as §1

PUM1 PUF domain R4-DFG = PUM1 PUF domain R4-DFG (Homo sapiens, UniProt Q14671 828-1176, N971D;H972F;Q975G)
In short: as §1

PUM1 PUF domain R3-SPT = PUM1 PUF domain R3-SPT (Homo sapiens, UniProt Q14671 828-1176, C935S;R936P;Q939T)
In short: as §1

PUM1 PUF domain R6-AYQ = molecular target: T3, PUM1 PUF domain R6-AYQ (Homo sapiens, UniProt Q14671 828-1176, N1043A)
T3 sequence: T1 sequence with C216A, F217Y, Y220Q
In short: as §1

PUM1 PUF domain R7-RTL = PUM1 PUF domain R7-RTL (Homo sapiens, UniProt Q14671 828-1176, S1079R;N1080T;E1083L)
In short: as §1

PUM1 PUF domain R7-RRA = PUM1 PUF domain R7-RRA (Homo sapiens, UniProt Q14671 828-1176, S1079R;N1080R;E1083A)
In short: as §1

PUM1 PUF domain R7-VSR = PUM1 PUF domain R7-VSR (Homo sapiens, UniProt Q14671 828-1176, S1079V;N1080S;E1083R)
In short: as §1

PUM1 PUF domain R1-CWR = PUM1 PUF domain R1-CWR (Homo sapiens, UniProt Q14671 828-1176, S863C;R864W;Q867R)
In short: as §1

## GGCUAGAACUAGUGGAUCCCCCGGCGCCCGGCGGCUCGAGCCCGGGUAAGUGUAUAUAGUCUGCAUGCCGCCGGGCGCCAUGCCUGCAGGUCGACUCUAGAAAACAUG
PUM1 PUF domain R4-THP
  binding signal: 2.79 log2 enrichment (interaction score)
PUM1 PUF domain R4-GPR
  binding signal: 0.87 log2 enrichment (interaction score)
PUM1 PUF domain R4-NQQ
  binding signal: 2.71 log2 enrichment (interaction score)

## GGCUAGAACUAGUGGAUCCCCCGGCGCCCGGCGGCUCGAGCCCGGGUAAGUGUAAAUAGUCUGCAUGCCGCCGGGCGCCAUGCCUGCAGGUCGACUCUAGAAAACAUG
PUM1 PUF domain R6-CFY
  binding signal: 2.39 log2 enrichment (interaction score)
PUM1 PUF domain R5-DFA
  binding signal: 4.36 log2 enrichment (interaction score)
PUM1 PUF domain R8-PWQ
  binding signal: 3.79 log2 enrichment (interaction score)
PUM1 PUF domain R6-VWV
  binding signal: 1.13 log2 enrichment (interaction score)
PUM1 PUF domain R4-DFG
  binding signal: 5.83 log2 enrichment (interaction score)
PUM1 PUF domain R3-SPT
  binding signal: 2.13 log2 enrichment (interaction score)

## GGCUAGAACUAGUGGAUCCCCCGGCGCCCGGCGGCUCGAGCCCGGGUAAGUGAAAAUAGUCUGCAUGCCGCCGGGCGCCAUGCCUGCAGGUCGACUCUAGAAAACAUG
PUM1 PUF domain R6-CFY
  binding signal: 1.54 log2 enrichment (interaction score)
PUM1 PUF domain R6-AYQ
  binding signal: 4.26 log2 enrichment (interaction score)
PUM1 PUF domain R6-VWV
  binding signal: 4.54 log2 enrichment (interaction score)

## GGCUAGAACUAGUGGAUCCCCCGGCGCCCGGCGGCUCGAGCCCGGGUAAGUUUAAAUAGUCUGCAUGCCGCCGGGCGCCAUGCCUGCAGGUCGACUCUAGAAAACAUG
PUM1 PUF domain R7-RTL
  binding signal: 3.26 log2 enrichment (interaction score)
PUM1 PUF domain R7-RRA
  binding signal: 3.23 log2 enrichment (interaction score)
PUM1 PUF domain R7-VSR
  binding signal: 3.33 log2 enrichment (interaction score)

## GGCUAGAACUAGUGGAUCCCCCGGCGCCCGGCGGCUCGAGCCCGGGUAAGUGUAAAUGGUCUGCAUGCCGCCGGGCGCCAUGCCUGCAGGUCGACUCUAGAAAACAUG
PUM1 PUF domain R1-CWR
  binding signal: 1.23 log2 enrichment (interaction score)

## GGCUAGAACUAGUGGAUCCCCCGGCGCCCGGCGGCUCGAGCCCGGGUAAGUGUAAAUCGUCUGCAUGCCGCCGGGCGCCAUGCCUGCAGGUCGACUCUAGAAAACAUG
PUM1 PUF domain R1-CWR
  binding signal: 6.18 log2 enrichment (interaction score)

## GGCUAGAACUAGUGGAUCCCCCGGCGCCCGGCGGCUCGAGCCCGGGUAAGUCUAAAUAGUCUGCAUGCCGCCGGGCGCCAUGCCUGCAGGUCGACUCUAGAAAACAUG
PUM1 PUF domain R7-RRA
  binding signal: 5.23 log2 enrichment (interaction score)

Source: paper PMC8384837, “Expanding the binding specificity for RNA recognition by a PUF domain”
